{"source": "the supplement of paper PMC11732987", "about": "“Enantioselective OTUD7B fragment discovery through chemoproteomics screening and high-throughput optimisation” (Communications Chemistry, 2025)", "test_in_all_cases": "log2 ratio of Biotin-Ahx-Ub-VS probe labelling (fragment/DMSO); higher = less target engagement (more negative = stronger competition), active = hit call of the paper (q ≤ 0.05, log2 ratio ≤ -1)", "settings_in_all_cases": "compound concentration: 200 uM; treatment time: 3 h", "key": {"OTUD6B": {"biological_target": "T1, OTUD6B (UniProt Q8N6M0)", "T1 sequence (whole entry)": "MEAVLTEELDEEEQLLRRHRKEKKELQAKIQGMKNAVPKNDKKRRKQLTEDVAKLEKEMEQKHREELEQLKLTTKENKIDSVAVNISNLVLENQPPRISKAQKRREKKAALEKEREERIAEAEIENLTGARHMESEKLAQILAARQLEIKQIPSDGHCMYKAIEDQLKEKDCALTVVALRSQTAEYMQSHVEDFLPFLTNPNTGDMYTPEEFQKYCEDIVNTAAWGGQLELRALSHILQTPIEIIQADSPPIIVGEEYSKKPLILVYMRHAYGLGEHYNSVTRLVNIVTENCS", "outline": "(§1)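 Fragment (200 µM) or vehicle was incubated for 3 h with triplicate HEK293T lysate samples of 495 µg, which were then treated with Biotin-Ahx-Ub-VS at 0.5 µM final for 1 h. Labelled DUBs were enriched on NeutrAvidin, digested with LysC and trypsin, and analysed by diaPASEF LC-MS/MS. Values are average log2 fragment/vehicle ratios from an unpaired t-test on global-median-normalised Spectronaut label-free quantities, using proteins with ≥2 unique peptides.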"}, "OTUD7B": {"biological_target": "T2, OTUD7B (UniProt Q6GQQ9)", "T2 sequence (whole entry)": "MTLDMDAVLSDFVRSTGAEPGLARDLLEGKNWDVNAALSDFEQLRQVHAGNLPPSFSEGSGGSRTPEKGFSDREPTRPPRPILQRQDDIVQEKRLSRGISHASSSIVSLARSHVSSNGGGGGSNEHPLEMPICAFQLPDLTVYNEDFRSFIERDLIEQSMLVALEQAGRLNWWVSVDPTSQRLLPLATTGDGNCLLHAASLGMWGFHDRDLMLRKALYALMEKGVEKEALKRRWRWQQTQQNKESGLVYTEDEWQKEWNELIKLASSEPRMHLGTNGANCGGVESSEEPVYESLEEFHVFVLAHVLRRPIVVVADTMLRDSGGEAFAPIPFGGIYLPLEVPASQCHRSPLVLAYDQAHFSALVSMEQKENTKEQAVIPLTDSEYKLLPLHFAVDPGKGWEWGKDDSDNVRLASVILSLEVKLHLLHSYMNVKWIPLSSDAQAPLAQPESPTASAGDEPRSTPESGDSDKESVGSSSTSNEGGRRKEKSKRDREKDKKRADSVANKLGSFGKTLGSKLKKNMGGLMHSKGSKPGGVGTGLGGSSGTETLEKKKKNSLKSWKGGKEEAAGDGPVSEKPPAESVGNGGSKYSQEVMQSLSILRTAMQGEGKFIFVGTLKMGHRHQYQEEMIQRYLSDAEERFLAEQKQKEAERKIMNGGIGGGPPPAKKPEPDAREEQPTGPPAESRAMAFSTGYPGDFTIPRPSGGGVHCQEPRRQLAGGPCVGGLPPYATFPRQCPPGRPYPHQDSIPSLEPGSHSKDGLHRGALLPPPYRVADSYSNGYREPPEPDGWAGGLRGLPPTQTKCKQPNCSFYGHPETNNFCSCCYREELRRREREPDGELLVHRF", "outline": "as §1"}, "PRPF8": {"biological_target": "PRPF8 (UniProt Q6P2Q9)", "outline": "as §1"}, "PSMD7": {"biological_target": "T3, PSMD7 (UniProt P51665)", "T3 sequence (whole entry)": "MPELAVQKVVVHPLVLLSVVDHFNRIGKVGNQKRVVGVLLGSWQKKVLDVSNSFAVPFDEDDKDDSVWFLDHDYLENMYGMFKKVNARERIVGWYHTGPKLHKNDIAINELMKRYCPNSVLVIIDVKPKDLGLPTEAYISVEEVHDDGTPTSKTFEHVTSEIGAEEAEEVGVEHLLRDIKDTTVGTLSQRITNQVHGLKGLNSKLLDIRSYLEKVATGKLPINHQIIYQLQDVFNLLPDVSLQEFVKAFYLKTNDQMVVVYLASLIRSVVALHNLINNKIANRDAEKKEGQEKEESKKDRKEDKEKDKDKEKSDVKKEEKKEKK", "outline": "as §1"}, "UCHL1": {"biological_target": "UCHL1 (UniProt P09936)", "sequence (P09936 whole entry, looked up)": "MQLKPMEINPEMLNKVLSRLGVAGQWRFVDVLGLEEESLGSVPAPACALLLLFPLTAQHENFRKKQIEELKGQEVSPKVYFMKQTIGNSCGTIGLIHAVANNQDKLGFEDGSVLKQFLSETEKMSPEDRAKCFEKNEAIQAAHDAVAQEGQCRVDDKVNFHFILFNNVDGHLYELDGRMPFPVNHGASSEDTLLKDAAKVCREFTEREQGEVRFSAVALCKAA", "outline": "as §1"}, "UCHL3": {"biological_target": "T4, UCHL3 (UniProt P15374)", "T4 sequence (whole entry)": "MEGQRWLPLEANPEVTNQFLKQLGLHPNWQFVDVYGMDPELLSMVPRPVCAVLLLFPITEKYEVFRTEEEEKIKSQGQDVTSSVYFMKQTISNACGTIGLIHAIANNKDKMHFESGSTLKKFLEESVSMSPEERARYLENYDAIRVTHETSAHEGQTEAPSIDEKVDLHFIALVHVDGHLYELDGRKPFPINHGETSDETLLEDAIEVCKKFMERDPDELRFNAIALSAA", "outline": "as §1"}, "UCHL5": {"biological_target": "T5, UCHL5 (UniProt Q9Y5K5)", "T5 sequence (whole entry)": "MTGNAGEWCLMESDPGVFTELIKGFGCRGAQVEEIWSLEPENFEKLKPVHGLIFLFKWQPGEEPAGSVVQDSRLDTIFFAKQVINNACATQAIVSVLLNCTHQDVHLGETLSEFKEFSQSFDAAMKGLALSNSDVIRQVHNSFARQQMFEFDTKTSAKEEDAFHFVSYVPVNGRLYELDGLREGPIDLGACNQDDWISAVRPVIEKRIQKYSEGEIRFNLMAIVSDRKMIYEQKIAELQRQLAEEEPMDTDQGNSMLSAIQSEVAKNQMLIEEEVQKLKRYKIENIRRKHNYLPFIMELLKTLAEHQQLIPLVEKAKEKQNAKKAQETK", "outline": "as §1"}, "USP10": {"biological_target": "USP10 (UniProt Q14694)", "sequence (Q14694 whole entry)": "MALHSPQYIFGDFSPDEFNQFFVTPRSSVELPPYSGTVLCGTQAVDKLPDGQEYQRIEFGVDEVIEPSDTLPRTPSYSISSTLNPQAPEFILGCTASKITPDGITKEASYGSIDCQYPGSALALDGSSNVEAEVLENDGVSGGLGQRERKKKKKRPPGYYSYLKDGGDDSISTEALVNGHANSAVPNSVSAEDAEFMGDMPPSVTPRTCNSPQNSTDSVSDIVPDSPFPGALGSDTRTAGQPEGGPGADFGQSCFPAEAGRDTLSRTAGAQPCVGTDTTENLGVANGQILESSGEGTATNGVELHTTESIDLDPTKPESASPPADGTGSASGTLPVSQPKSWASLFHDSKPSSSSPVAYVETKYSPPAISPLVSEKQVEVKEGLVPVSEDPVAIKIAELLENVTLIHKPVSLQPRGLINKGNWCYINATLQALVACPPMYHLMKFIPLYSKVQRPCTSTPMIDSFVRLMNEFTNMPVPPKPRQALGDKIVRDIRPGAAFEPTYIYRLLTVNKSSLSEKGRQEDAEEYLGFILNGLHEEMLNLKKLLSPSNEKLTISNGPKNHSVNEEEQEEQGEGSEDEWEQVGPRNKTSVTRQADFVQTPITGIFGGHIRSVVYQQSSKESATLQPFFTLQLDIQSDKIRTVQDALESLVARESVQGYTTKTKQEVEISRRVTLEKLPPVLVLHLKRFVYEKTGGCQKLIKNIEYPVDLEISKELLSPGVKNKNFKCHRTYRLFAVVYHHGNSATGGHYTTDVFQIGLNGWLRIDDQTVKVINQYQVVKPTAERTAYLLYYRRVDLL", "outline": "as §1"}, "USP15": {"biological_target": "T6, USP15 (UniProt Q9Y4E8)", "T6 sequence (whole entry)": "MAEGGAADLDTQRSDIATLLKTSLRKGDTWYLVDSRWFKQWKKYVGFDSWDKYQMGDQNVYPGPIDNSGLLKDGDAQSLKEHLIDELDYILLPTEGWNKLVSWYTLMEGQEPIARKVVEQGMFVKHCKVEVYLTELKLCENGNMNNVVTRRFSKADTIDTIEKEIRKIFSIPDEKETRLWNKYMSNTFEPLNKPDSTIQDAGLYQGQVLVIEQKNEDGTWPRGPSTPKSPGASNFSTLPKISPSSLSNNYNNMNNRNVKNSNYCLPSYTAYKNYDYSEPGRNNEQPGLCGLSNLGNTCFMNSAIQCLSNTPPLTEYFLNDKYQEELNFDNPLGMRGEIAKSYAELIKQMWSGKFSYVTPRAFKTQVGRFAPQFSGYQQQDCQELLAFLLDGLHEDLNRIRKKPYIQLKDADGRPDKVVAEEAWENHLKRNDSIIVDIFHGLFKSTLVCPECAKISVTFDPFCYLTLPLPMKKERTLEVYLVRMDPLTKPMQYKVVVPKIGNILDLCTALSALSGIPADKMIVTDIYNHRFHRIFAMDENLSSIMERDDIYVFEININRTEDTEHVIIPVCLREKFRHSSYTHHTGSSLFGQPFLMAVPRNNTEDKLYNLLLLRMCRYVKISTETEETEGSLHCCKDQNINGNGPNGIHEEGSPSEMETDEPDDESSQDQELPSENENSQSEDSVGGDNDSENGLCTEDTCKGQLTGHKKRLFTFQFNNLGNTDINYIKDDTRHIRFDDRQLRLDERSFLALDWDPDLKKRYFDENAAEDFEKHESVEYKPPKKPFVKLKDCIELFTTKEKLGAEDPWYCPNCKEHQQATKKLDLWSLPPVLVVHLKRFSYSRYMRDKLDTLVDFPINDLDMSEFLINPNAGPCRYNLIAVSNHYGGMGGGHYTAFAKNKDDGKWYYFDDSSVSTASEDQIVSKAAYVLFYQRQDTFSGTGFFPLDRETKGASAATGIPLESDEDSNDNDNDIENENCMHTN", "outline": "as §1"}, "USP16": {"biological_target": "USP16 (UniProt Q9Y5T5)", "sequence (Q9Y5T5 whole entry, looked up)": "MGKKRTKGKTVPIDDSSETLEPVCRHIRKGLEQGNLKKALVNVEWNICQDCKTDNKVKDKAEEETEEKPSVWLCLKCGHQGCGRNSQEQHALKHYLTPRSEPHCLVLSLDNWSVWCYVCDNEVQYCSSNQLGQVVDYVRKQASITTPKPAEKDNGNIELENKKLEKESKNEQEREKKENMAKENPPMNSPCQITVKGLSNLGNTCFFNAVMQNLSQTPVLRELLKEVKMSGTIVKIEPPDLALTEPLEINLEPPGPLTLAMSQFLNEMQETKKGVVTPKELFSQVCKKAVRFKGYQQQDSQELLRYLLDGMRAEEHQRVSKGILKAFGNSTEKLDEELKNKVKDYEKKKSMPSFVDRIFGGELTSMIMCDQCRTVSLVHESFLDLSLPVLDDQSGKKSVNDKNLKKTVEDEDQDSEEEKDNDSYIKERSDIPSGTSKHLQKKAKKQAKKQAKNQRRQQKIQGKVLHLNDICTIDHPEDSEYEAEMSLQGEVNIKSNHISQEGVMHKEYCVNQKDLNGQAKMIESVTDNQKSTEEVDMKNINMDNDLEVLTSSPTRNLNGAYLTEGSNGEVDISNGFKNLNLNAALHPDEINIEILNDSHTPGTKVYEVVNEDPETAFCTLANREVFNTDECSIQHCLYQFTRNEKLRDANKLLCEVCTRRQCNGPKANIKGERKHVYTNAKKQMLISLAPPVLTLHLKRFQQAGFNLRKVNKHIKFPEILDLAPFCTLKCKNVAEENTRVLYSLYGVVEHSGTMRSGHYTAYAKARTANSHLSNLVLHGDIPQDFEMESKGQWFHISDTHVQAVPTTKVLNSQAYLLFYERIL", "outline": "as §1"}}, "note": "Unmarked numbers belong to inactive results.", "data": [{"smiles": "O=C(CCl)NC1CCS(=O)(=O)c2ccccc21", "note": "(stereo not given)", "values": [{"measurement": "log2 ratio of Biotin-Ahx-Ub-VS probe labelling", "setting": "OTUD6B", "value": -0.258}, {"measurement": "log2 ratio of Biotin-Ahx-Ub-VS probe labelling", "setting": "OTUD7B", "value": "-1.79 (active)"}, {"measurement": "log2 ratio of Biotin-Ahx-Ub-VS probe labelling", "setting": "PRPF8", "value": -0.00882}, {"measurement": "log2 ratio of Biotin-Ahx-Ub-VS probe labelling", "setting": "PSMD7", "value": -0.335}, {"measurement": "log2 ratio of Biotin-Ahx-Ub-VS probe labelling", "setting": "UCHL1", "value": "-1.81 (active)"}, {"measurement": "log2 ratio of Biotin-Ahx-Ub-VS probe labelling", "setting": "UCHL3", "value": 0.125}, {"measurement": "log2 ratio of Biotin-Ahx-Ub-VS probe labelling", "setting": "UCHL5", "value": -0.554}, {"measurement": "log2 ratio of Biotin-Ahx-Ub-VS probe labelling", "setting": "USP10", "value": 0.0657}, {"measurement": "log2 ratio of Biotin-Ahx-Ub-VS probe labelling", "setting": "USP15", "value": -0.242}, {"measurement": "log2 ratio of Biotin-Ahx-Ub-VS probe labelling", "setting": "USP16", "value": -0.0991}]}]}
